Reference: the supplement of paper PMC3334620
Whole data set: some 33,000 sequences, median “E-score (-0.5 to 0.5)” near -0.016, cut for the highest 2% near 0.3. The list comes from a sample in which the highest values are over-represented; it also holds similar and randomly drawn sequences.

Target: T1, Yer184c (UniProt P39961)
T1 sequence: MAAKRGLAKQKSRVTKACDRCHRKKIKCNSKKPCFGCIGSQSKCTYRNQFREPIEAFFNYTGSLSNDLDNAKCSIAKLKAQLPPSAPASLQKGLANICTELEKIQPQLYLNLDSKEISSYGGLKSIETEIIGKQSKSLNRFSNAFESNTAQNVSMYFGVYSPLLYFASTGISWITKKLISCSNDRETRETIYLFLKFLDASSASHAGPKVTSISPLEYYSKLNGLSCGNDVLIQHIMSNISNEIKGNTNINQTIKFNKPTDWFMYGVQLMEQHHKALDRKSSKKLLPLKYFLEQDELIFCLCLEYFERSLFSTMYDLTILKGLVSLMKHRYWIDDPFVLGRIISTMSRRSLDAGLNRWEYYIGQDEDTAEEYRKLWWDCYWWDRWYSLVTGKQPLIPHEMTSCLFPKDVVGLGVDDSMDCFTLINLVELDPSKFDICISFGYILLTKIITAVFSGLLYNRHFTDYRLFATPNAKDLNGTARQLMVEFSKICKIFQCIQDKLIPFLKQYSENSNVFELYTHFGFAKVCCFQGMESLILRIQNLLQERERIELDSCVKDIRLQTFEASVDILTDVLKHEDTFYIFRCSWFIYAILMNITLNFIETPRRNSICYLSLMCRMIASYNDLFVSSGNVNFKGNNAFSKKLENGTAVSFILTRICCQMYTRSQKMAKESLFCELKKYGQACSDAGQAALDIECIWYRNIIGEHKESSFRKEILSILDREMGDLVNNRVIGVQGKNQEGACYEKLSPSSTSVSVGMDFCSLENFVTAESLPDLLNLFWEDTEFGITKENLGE
Assay: PBM E-score (8-mer binding enrichment) (E-score (-0.5 to 0.5)); higher = stronger / more preferred TF binding
Settings: protein concentration: 100 nM; construct: GST-full length
Procedure, shortened: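 Universal all-10-mer Agilent arrays, fresh or stripped once, were converted to double-stranded form by primer extension. GST-tagged yeast transcription factors from PURExpress in vitro transcription/translation, full-length or DNA-binding domain only, were applied at about 100-200 nM and detected with fluorescent anti-GST. After masliner normalisation, the Universal PBM Analysis Suite scored each ungapped eight-base word together with its reverse complement by E-score.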

Sequence	PBM E-score
CATGAGAC	-0.0666
CCTATCGA	-0.107
ATAGTGAC	-0.0492
CTCTAAGC	0.0215
CCTGTAGA	-0.094
CTTTAATA	0.245
CCGGAGTA	0.381
TGTTTCAA	0.153
CCGGATTC	0.33
GAACGGAA	0.267
ATTTCTCG	0.308
GCACCGGC	0.234
GAAGGGAA	-0.203
ACGTTCCG	0.0307
ACTTCGGG	0.0741
AACAACGA	0.112
ACCGGAAC	0.398
CCCGGATC	0.318
ACGCGACA	-0.0168
ATATATCA	0.115
GCGGGACC	-0.0189
AATGCCGA	0.378
CAGGAACA	-0.0366
GTACTATA	0.176
AATTACCT	0.0235

Sequence	PBM E-score
CGGAAGCA	0.332
CATCCGGG	0.223
GAATCCCA	-0.0522
CGAGCTCC	0.0493
ATCCGGAA	0.418
ATTGCGTC	-0.0563
ACCTCCGT	0.107
ATCTCCGC	0.14
GTTCTGGA	0.0262
CCAGTCGG	-0.0574
ACCCCGCA	-0.0654
AATGAGAT	0.127
CGGCTTAA	0.393
CGTAGAGA	-0.0444
CCGGAAGA	0.344
AATAATAT	0.333
CCCACGAA	-0.0234
AATCTTAG	0.124
ATGGTATA	-0.0158
CCCCAGGA	-0.372
CCGGATGC	0.331
CTACCGGC	0.0792
CCGTTCAA	0.197
AGTAGCCG	0.198
CAAATACG	-0.00546

Sequence	PBM E-score
GAAATTAA	0.337
CCGTGCGA	0.166
GAAGTACA	0.0369
TCATAGGA	-0.0683
CCCTCCGG	0.1
CGCCGGCC	0.35
CCCACGGA	0.157
GAGCCGGC	0.406
GTCGCCGA	0.219
AAATATAT	0.305
AGAACAAG	0.143
ATACATAT	0.255
AAACCTGG	-0.147
ATCTTCAA	0.187
AATTTCCC	0.0065
AGTCTGAG	-0.14
AGACCCCG	0.08
ATCTTTTC	0.0824
AATTCCGT	0.328
AAATTATT	0.212
ACCGAACA	0.259
AATATCCC	-0.0444
CGGAGCCC	-0.177
AAGAGAAT	0.0316
TAGCTCCA	-0.0638

Sequence	PBM E-score
CAGTTAGA	-0.0352
GATGCCGA	0.319
AGAATGCT	-0.168
ATTTCCAG	0.0278
TATTCCCA	0.0619
CTTCCGAA	0.39
GACAAGAA	0.151
CGGGCTTC	0.169
GGATATTA	0.132
CAGGAAAC	0.117
ATACACGG	0.047
AACAGAAC	0.163
CTCCGAAG	0.303
AACGGAGT	0.312
CGGCCCCA	-0.282
ACCATCAG	-0.101
ATACCGAC	0.0349
CGCTTTTC	-0.0353
CCGGATCA	0.328
ATTTTCCC	0.00872
ATATCCGG	0.374
CTTTATTC	0.0145
CTGCGGGA	-0.0974
AAGGTTGG	-0.24
ATCCGAAC	0.261

Sequence	PBM E-score
AGTCGTGG	-0.191
ATCCGCGA	0.105
ATTTCGGC	0.373
GTAAGGAA	-0.0396
ATTCTCGA	0.0246
AAAATTAC	0.127
GCCGAAGC	0.246
ATTTTTCG	0.314
CGGATAAC	0.34
AGCTACCT	-0.0785
CCGGCCCG	0.386
CGTCCCCC	-0.275
CCGCGGAA	0.416
GCGCCGTA	0.247
AATGGCCG	0.0612
ACCCGGAG	0.348
CGGACGAA	0.353
CGATCACG	0.165
ACCGGAAA	0.376
ATTCCGAC	0.211
AATCCGGT	0.36
GAACTCAA	0.0685
GCGGCTTA	0.025
ACGTTGCC	-0.14
ACATCGGA	0.223

Sequence	PBM E-score
TTCGGCAA	0.336
ACCCGGAT	0.185
ATCCGATA	0.266
ATTTATCC	0.314
TCTATAGA	-0.137
TCCGGCAA	0.339
GCCTTAAC	-0.171
AATCGGAA	0.374
ATACGGCC	0.153
CATTCGGG	0.141
GACGGCCC	-0.168
ACATCTCG	0.00537
CATGGTAC	-0.223
ACGCGGCC	-0.0466
AGCTTGGA	-0.226
CAGTATAC	-0.0142
CACGTTCC	-0.176
AGGTCGAA	-0.0466
GGGAAGCA	-0.128
ACTGGCGG	-0.0142
CAACTACC	-0.0226
ACGCTAAA	0.0442
AGGCCGTA	0.178
GTAGGTTA	-0.00416
ACTAGGAA	-0.177

Sequence	PBM E-score
ACGGATGA	0.0817
CACTCGGG	0.0303
CTCGCGAC	-0.064
GACGGCGA	-0.034
ACGGCTGA	0.0623
GTGAATCA	-0.0703
ATTATGGC	0.0693
ACGGGAAA	0.159
CTTCCGGA	0.402
CCGGCCGA	0.431
CGGAAAAC	0.349
CCGGCACC	0.352
CCCGGGAA	0.272
AATCGGAT	0.327
ACTCTGCG	0.013
GCCGAGTA	0.262
GTTAGACA	0.222
GATCTGGA	-0.0474
ACCCGAGT	0.0508
CGCGGCCG	0.251
CTTTATAA	0.0517
ATAACAAA	0.357
AAAAGCCG	0.244
CCCGAGGC	-0.013
CACATTCG	0.097

Sequence	PBM E-score
GCATCGGC	0.176
GAAACGGA	0.294
AATATTCA	0.037
CGCATTAG	-0.101
ATAGGAGG	-0.285
ACTCTCGG	0.344
AAATCCGG	0.394
CTTCTTGA	-0.0452
TCCGGACA	0.431
ATGTCCGA	0.231
GTATCCCA	-0.0951
GCGGCACC	0.23
GTTCGCGA	0.311
AAGAGGAA	0.23
GATTAAAA	0.296
ATTCGCGA	-0.0163
AAGTATCC	0.0522
TCCGGCCA	0.218
CCGGCACG	0.288
CCAGCTAA	-0.204
AACGGAGA	0.107
CCTACCAA	0.0704
AATCGGAC	0.152
AGATGGGA	-0.194
CAGTTGAC	-0.0401

Sequence	PBM E-score
ATGCCGAC	0.243
ATTCGGTG	0.155
GGGGAACA	-0.17
AAGAAATT	0.346
AGAGGTTA	-0.0189
CCTCCGGA	0.337
AAATGCCG	0.353
GCCGAAAA	0.439
CCTGAGTC	-0.0246
TTATATAA	0.225
CCGGGGAA	0.267
ATGCCAAA	-0.0656
TTAATAAA	0.328
GCATCGGA	0.307
AGAGATCT	-0.168
CCACCGGC	0.146
AATCGGAG	0.216
TCCCGAAA	0.196
TCGGTTCA	0.148
ACCCTAGC	-0.109
CCTCCGTA	-0.0207
CGGAGCCG	0.309
CGGTAAAG	0.314
CGGATCCG	0.445
CATCGAAG	-0.0421

Sequence	PBM E-score
CGGTACCC	-0.0697
CGGCTCAA	0.314
CGAGAGAG	0.166
CGCTTATA	0.0756
GAATACGA	0.118
CGATGCGA	-0.0338
AACTCGAT	0.12
GTTCCGGA	0.438
ATTGAATA	0.24
CCGGTAGA	0.264
CAGTGGCC	-0.0943
GAGTGGCC	-0.0531
GACCGAAA	0.265
CGTGCGCC	0.0367
CCTTCGGC	0.219
GGCCGGCA	0.415
CGGACCAG	0.185
TCTCCGAA	0.325
CATAATAA	0.0808
AACGAACT	0.0561
GCGGCCGA	0.242
ATGAACAA	0.154
TAGACCGA	0.105
CCGGCACA	0.314
ATAGCCGA	0.299

Sequence	PBM E-score
ATATATAC	0.317
CCTTCTAG	-0.237
ACGGATAT	0.339
CGGGCTTA	0.157
CCTCGGCA	0.367
CAGCTCCG	0.222
GCGGGGAA	-0.0187
GATGTTCC	0.239
GGGAACCA	-0.222
ACCTCGGC	0.238
GATTCCGC	0.0917
GCCGGTGA	0.235
CGGAACGC	0.241
GAGGTCGA	-0.158
AACGCCGT	0.119
CCGCTGCG	-0.122
AAATATGA	0.0794
AATTCCAT	0.0965
GAACACCC	-0.0175
AGGCCGAG	0.143
ACATGCTG	-0.257
GGCGGGAA	0.0413
CCATACCA	-0.145
ACTGCCGA	0.262
CCGGCCCA	0.181

Sequence	PBM E-score
ACTCTTCT	-0.0645
AAGCCGAA	0.389
AAATATCA	0.124
TAAAATTA	0.341
AAAAATGT	0.0248
GGGGCCGA	-0.192
AACAATAA	0.255
CCCGGAGA	0.222
ACCGGTAA	0.217
ATTCTTCC	0.083
ACCCCGGC	0.0581
ATGTTCAA	0.134
CACGGGGC	-0.0464
CAGCCTTA	-0.0157
GCTGAACC	0.0738
CATGCCGC	0.181
ACAAGCTG	0.0583
AAGCCGGT	0.258
ACGGACCA	0.327
AGAAATTC	0.077
CACTGCGA	-0.0568
TTAATTAA	-0.041
CTTTAAAC	-0.052
AGCTCGGA	0.159
CCTGTCAG	-0.101

Sequence	PBM E-score
CAGCCGAA	0.229
AGAGATCC	-0.00438
CCCCGGCA	0.0621
ACGCCCGA	0.056
GTTAGCTA	-0.119
GCTACAGA	-0.185
AGTGCTTG	-0.109
GGGAAAAC	-0.00619
TCAACGGA	0.315
GCGCGGAA	0.138
ACTTCCGC	0.166
CTATATTC	-0.0128
AGAAAACT	0.0223
AACGGAAG	0.179
GCAGGATA	-0.168
ACGGGACC	-0.109
AAGTTCCG	0.307
CACCGGAA	0.368
TAATCATA	0.157
GCTCTTCA	-0.187
CGCCGAAC	0.345
ACTAACGA	0.00902
GATCCGAA	0.375
AGTAATAC	0.106
GATTCGAC	-0.112

Sequence	PBM E-score
CCCGGCGC	0.216
GGGCAAGA	0.106
GTCGGCAA	0.263
GCTCCGCA	0.0792
CCAGACCC	-0.262
GACGCTTA	-0.148
CAGGATAG	0.0949
CCCGCGGC	0.35
CCATAGAG	-0.11
ATTTATAA	0.326
AAAGGGAG	-0.313
CGCCGGTC	0.228
ATGTAGAA	-0.0706
CACTTCTC	-0.119
ATTAAAAC	0.286
ACTTGCCA	-0.078
CCGTCTCG	0.159
CCTCAACA	0.126
ATGCCGCA	0.124
